Data on 61 molecules can be found in PubChem BioAssay AID504332 (National Center for Advancing Translational Sciences (NCATS), 2011).

Hit rate of the full screen: of about 350,000 compounds, about 31,000 (8.9%) were called active. Another 15% or so got no clear call; they are omitted. Calls come from the whole dose curve; as a rule, active = well fitted inhibition curve with a large enough effect; inconclusive = small, poorly fitted or top-dose-only effect; inactive = no such curve, though single readings can be large or run the other way. This excerpt belongs to a sample that is enriched for actives.
% is set by controls: 0 for no effect and ±100 for the full control effect; potency is the fitted concentration of half-maximal effect.

Histone-lysine N-methyltransferase EHMT2 (Homo sapiens), sequence (Q96KQ7 913-1193 limits assumed): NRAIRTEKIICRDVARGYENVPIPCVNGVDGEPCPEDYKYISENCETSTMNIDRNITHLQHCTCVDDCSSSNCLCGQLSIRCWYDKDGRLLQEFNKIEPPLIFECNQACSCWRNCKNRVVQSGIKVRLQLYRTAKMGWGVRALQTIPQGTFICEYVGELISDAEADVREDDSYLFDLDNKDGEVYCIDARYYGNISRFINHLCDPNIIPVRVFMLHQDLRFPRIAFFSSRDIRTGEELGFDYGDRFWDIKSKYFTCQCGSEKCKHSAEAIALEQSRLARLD

This assay deals with Histone-lysine N-methyltransferase EHMT2 (Homo sapiens) (UniProt Q96KQ7). The assay can be described thus: qHTS Assay for Inhibitors of Histone Lysine Methyltransferase G9a. Note: nearly all actives have a fitted effect of over 75% in size. The note with it: G9a H3K9 monomethylation, AlphaScreen, 2 h; series mostly up to 59 µM; activity, negative = inhibition: at the top concentration. The gist of the method:
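Signal arises when biotinylated H3K9 peptide, once monomethylated, bridges streptavidin donor and antibody-captured acceptor beads. Enzyme at 20 nM was preincubated 15 min with test compounds; peptide 500 nM and SAM 20 uM then reacted for 2 h.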
(In general: Quantitative high-throughput screening tests each substance at several concentrations.)
Turning to `COc1ccc(CCN=C2SCC(=O)N2Cc2ccccc2)cc1OC`, the activity, negative = inhibition was -8.24% [at 102 µM] (inactive).
With `O=C(O)CCCN1C(=O)c2ccccc2Sc2ncccc21`, the Potency is 50.1 µM (active).
Take `COc1ccc(NCc2nnc(SCc3ccccc3)n2-c2ccc(OC)cc2)cc1`: the Potency is 50.1 µM (active).
`C[C@@H]1O[C@@H](OC[C@H]2O[C@@H](Oc3c(-c4ccc(O)cc4)oc4cc(O)cc(O)c4c3=O)[C@H](O)[C@@H](O)[C@@H]2O)[C@H](O)[C@H](O)[C@H]1O`: the “activity, negative = inhibition” value was 4.77% [at 12.7 µM] (inactive).
Same read-out and setting: to `COc1ccc(OC)c(CCNC(=O)CCCn2c(=O)c3cccn3c3cccnc32)c1` belongs -8.79% (inactive); to `O=C(NNC(=O)C1CCC1)c1ccccc1`, 24.7% [at 12.7 µM] (inactive); to `O=C(CSC1=NS(=O)(=O)c2cc(F)ccc2N1)Nc1ccccc1F`, -42.2% [at 102 µM] (inactive).
Consider `CCCC12CN3CC(C)(CN(C1)C3c1ccccc1Cl)C2=O` (stereo unspecified), for which the “activity, negative = inhibition” value was -38% (inactive).
With `CCNC(=S)N(CCc1c(C)[nH]c2ccc(C)cc12)Cc1ccco1`, the Potency was 50.1 µM (active).
In the case of `O=C(NCCCN1CCCCCC1)c1ccc(N2CCCC2=O)cc1`, the Potency was 22.4 µM (active).
Regarding `CCC1CCCCN1Cc1c(O)ccc2c(=O)c(Oc3ccccc3Cl)c(C(F)(F)F)oc12` (stereo unspecified), the “activity, negative = inhibition” value was 0.282% (inactive).
On to `CCc1cccc(C)c1NC(=S)N(CCCN1CCN(C)CC1)Cc1cccs1`, for which the “activity, negative = inhibition” value is 112% (inactive).
`CC(=O)c1ccc(N2CCN(S(=O)(=O)c3ccc4c(c3)CC(=O)N4C)CC2)cc1`: the activity, negative = inhibition is 0.477% [at 102 µM] (inactive).
`Brc1ccc(C2=NCCC(c3ccccc3)O2)cc1` (stereo unspecified): the “activity, negative = inhibition” value is 15.4% [at 102 µM] (inactive).
Consider `CCOc1ccc(NC(=O)C2CCCN(C(=O)Nc3ccccc3)C2)cc1` (stereo unspecified), for which the “activity, negative = inhibition” value is -10.8% (inactive).
Same read-out and setting: to `COc1ccc(NC(=O)Cn2c(=O)n(Cc3ccc(C(=O)NCc4ccccc4Cl)cc3)c(=O)c3ccccc32)cc1` belongs 0.893% (inactive); to `O=C(N/N=C/c1ccc(OCc2ccccc2)cc1)c1ccc(O)cc1`, 6.52% [at 102 µM] (inactive).
For the molecule `O=C(NCc1ccccc1)[C@H]1C[C@@H]1[C@H](NP(=O)(c1ccccc1)c1ccccc1)c1ccccc1`, the Potency is 28.2 µM (active).
On to `Nc1nnc(SCn2nnc3ccccc3c2=O)s1`, for which the Potency is 28.2 µM (active).
For `C/C(=N\N)c1c(-c2ccccc2)c2cc(Br)ccc2[nH]c1=O`, the “activity, negative = inhibition” value was 0.552% [at 102 µM] (inactive).
As for `COc1ccc2c(CC(=O)OCC(=O)Nc3ccccc3[N+](=O)[O-])coc2c1`, the Potency was 11.2 µM (active).
Regarding `NC(=NC(=O)c1ccccc1)N1CCOCC1`, the “activity, negative = inhibition” value is 3.07% (inactive).
With `O=C(Nc1nc(-c2ccc(-c3ccccc3)cc2)cs1)c1cnccn1`, the “activity, negative = inhibition” value was 23.9% (inactive).
With `Cc1cccc(C)c1NC(=O)CNC(=O)C1CCCC1`, the “activity, negative = inhibition” value is 26.8% [at 12.7 µM] (inactive).
As for `Cc1nccn1CC(=O)N/N=C/c1ccc(O)c(O)c1`, the Potency is 7.08 µM (active).
As to `CCCCN(CCCNC(=O)c1cc(Nc2ccccc2OC)nc2ccccc12)c1ccccc1`, the “activity, negative = inhibition” value was 9.4% (inactive).
Take `COc1ccc(NC(=O)c2cn(-c3ccccc3)nc2SC)cc1`: the Potency was 39.8 µM (active).
As for `N=c1c2c3c(sc2ncn1N)CCCC3`, the activity, negative = inhibition was -1.8% [at 102 µM] (inactive).
Regarding `CC1CCCC(NC(=O)CSc2nccn2C)C1C` (stereo unspecified), the Potency is 15.8 µM (active).
Regarding `Cc1ccc(F)cc1NC(=O)CSCc1c(C)noc1C`, the “activity, negative = inhibition” value was 28% [at 12.7 µM] (inactive).
Still for that read-out and setting: then `CC(C)C(c1nnnn1C1CCCCC1)N1CCN(C(=O)c2ccco2)CC1` (stereo unspecified), with 8.41% [at 102 µM] (inactive); and `CN(C)c1cccc(C(=O)Nc2nc3ccc(S(=O)(=O)NC(C)(C)C)cc3s2)c1`, with -4.07% (inactive); and `COCC1CCN(C(=O)C2CCC(=O)N(Cc3cccc(C(F)(F)F)c3)C2)CC1` (stereo unspecified), with 15.3% [at 12.7 µM] (inactive).
In the case of `COCCCNC(=S)NCCNc1nc2cc(C)c(C)cc2cc1C#N`, the “activity, negative = inhibition” value was 20% (inactive).
The same measure, in the same setting: then `Cc1cc(OCC(=O)Nc2ncn[nH]2)c(C)c(C)c1Br`, with 78.8% (inactive); and `Cc1noc(C)c1C(=O)NCC1COc2ccccc2O1` (stereo unspecified), with -3.43% [at 2.33 µM] (inactive); and `CC1Cc2ccccc2N1CC(=O)Nc1ccc(S(N)(=O)=O)cc1` (stereo unspecified), with -108% (inactive).
Turning to `CCC(=O)N1CCc2cc(Br)cc(S(=O)(=O)CCC(=O)NCc3ccccc3OC)c21`, the “activity, negative = inhibition” value was -8.43% (inactive).
For the molecule `CCOc1ncccc1C(=O)OCC(=O)Nc1cccc(S(=O)(=O)N2CCCCCC2)c1`, the “activity, negative = inhibition” value is -1.01% [at 2.33 µM] (inactive).
`COc1ccc(C(=O)Nc2ccc(-n3nncc3-c3ccccc3)cc2)cc1OC`: the “activity, negative = inhibition” value was -28% (inactive).
Take `Cc1ccc(N(C)C(=O)C2CCN(S(=O)(=O)c3ccc4c(c3)CCCN4C(=O)C3CCC3)CC2)cc1`: the “activity, negative = inhibition” value was -3.25% (inactive).
Regarding `CCSc1ncc(Cl)c(C(=O)Nc2c(C(=O)c3ccccc3)oc3ccccc23)n1`, the “activity, negative = inhibition” value was -5.28% (inactive).
As to `Cc1cc2c(cc3c(SCc4nc(-c5ccccc5)oc4C)nnc(C)n32)o1`, the “activity, negative = inhibition” value was -6.19% (inactive).
On to `O=C(c1cnc(Cl)c(Cl)c1)N1CCN(S(=O)(=O)c2ccc(F)cc2)CC1`, for which the “activity, negative = inhibition” value is 1.49% [at 102 µM] (inactive).
Consider `Cc1nc(SCCOc2ccc(Cl)cc2)[nH]c(=O)c1Cc1ccccc1`, for which the “activity, negative = inhibition” value is 6.7% (inactive).
With `Cn1c(=O)c2sccc2n(Cc2ccc(Br)cc2)c1=O`, the “activity, negative = inhibition” value was 4.98% [at 2.33 µM] (inactive).
The same measure, in the same setting: to `CC(C)C(C)NC(=O)COc1nc2ccccc2nc1N(C)C1CCCCC1` (stereo unspecified) belongs -5.83% [at 102 µM] (inactive).
On to `COc1ccc(S(=O)(=O)Nc2cc(C)on2)cc1NC(C)=O`, for which the “activity, negative = inhibition” value was 2.19% [at 12.7 µM] (inactive).
For `COc1cccc(NC(=O)C(Sc2nnnn2C)c2ccccc2)c1` (stereo unspecified), the activity, negative = inhibition is 5.67% [at 102 µM] (inactive).
Turning to `Cc1ccc(C(=O)CN2C(=O)NC3(CCc4ccccc43)C2=O)c(C)c1` (stereo unspecified), the “activity, negative = inhibition” value was 3.17% [at 102 µM] (inactive).
With `CS/C(=C\C(=O)c1ccco1)Nc1ccccc1Cl`, the Potency was 50.1 µM (active).
With `CCOC(=O)c1cccc(NC(=O)c2cc(CN3CCCC3)on2)c1`, the “activity, negative = inhibition” value was 2.39% (inactive).
On to `C/C(=N\NC(=S)NCc1ccccc1)c1ccc(Cl)cc1`, for which the “activity, negative = inhibition” value was 9.66% (inactive).
In the case of `CCCS(=O)(=O)Nc1cccc(-c2cn3ccsc3n2)c1`, the “activity, negative = inhibition” value was -45.7% (inactive).
As to `COc1ccc(CNC(=O)COC(=O)CCS(=O)(=O)c2ccc(C)cc2)cc1OC`, the “activity, negative = inhibition” value was 8.78% [at 102 µM] (inactive).
Regarding `CCOC(=O)c1c(NC(C)=O)sc2c(O)c(Br)ccc12`, the Potency is 1.58 µM (active).
Regarding `O=c1c(-c2cccc(Cl)c2)c[nH]n1-c1ccccc1`, the activity, negative = inhibition was 3.35% [at 2.33 µM] (inactive).
On to `CCOc1ccccc1N1CCN(C(=O)c2ccc3[nH]c(C)c(C)c3c2)CC1`, for which the Potency was 79.4 µM (active).
Consider `Cc1ccc(S(=O)(=O)N2CCOCC2)cc1C(=O)NCc1ccc(F)cc1`, for which the “activity, negative = inhibition” value is -8.42% (inactive).
For the molecule `COc1cccc(NC(=O)COC(=O)/C=C/c2ccco2)c1`, the “activity, negative = inhibition” value was 13.7% [at 2.33 µM] (inactive).
The same measure, in the same setting: to `COc1ccc(N=C(C)c2sc3ccccc3c2O)cc1` belongs -6.22% [at 102 µM] (inactive).
